The structures appear in SMILES notation. Hit rate of the full screen: of about 69,000 compounds, about 8,600 (12%) showed an effect of 50% or more. For the sample, strong results were picked, then their nearest neighbours and some compounds at random.

The experiment concerns Plasmodium berghei. Kind of experiment: Screen against P. berghei liver stage (PbLuc), transformed with Luciferase, at 10uM. The experiment is classed as functional, HepG2. As to conditions: tested at 10 uM.
`Cc1cccc(CNC2CCCc3c2cnn3Cc2ccccc2)c1` (stereo unspecified): the INHIBITION is 26.4%.

As for `O=C(c1ccoc1)N1Cc2cnn(CC3CC3)c2C(COCC2CC2)C1` (stereo unspecified), the INHIBITION came out at 22.6%. `COCc1ccc(CNC(=O)C2=NN(c3ccccc3)C(=O)CN2)cc1`: the INHIBITION stood at 51.6%. Take `O=C(N[C@@H]1CN(c2ncccn2)C[C@@H]2CCCO[C@@H]21)c1cccnc1`: the INHIBITION was 4.61%. Take `CCc1cc(CN(C)Cc2nc(-c3sccc3C)oc2C)on1`: the INHIBITION was 1.37%.

In the case of `CN(Cc1nc(CS(C)(=O)=O)no1)c1ccccc1`, the INHIBITION is listed as 19.7%. Regarding `CNC(=O)c1cn[nH]c1C1(C)CCCN(Cc2ccccc2OC)C1` (stereo unspecified), the INHIBITION is on record as 72.5%.

Take `CC(C(=O)Nc1ccc(N2CCCC2)nc1)n1cccn1` (stereo unspecified): the INHIBITION is 9.54%.

`CCS(=O)(=O)NCCCNC1CSCCc2ccccc21` (stereo unspecified): the INHIBITION amounted to 60.9%. With `Cc1nc(N(CCC(N)=O)Cc2ccccc2)c2nc(C)oc2n1` the figure was 48.8%; with `CCn1nc(C)c(CN(CCOC)C(=O)c2ccc(=O)[nH]n2)c1C`, -65%; with `CC(C)N(C)CC(=O)Nc1nccn1Cc1ccccc1Cl`, -11.9%. For `CCn1cnnc1CNC(=O)c1cc(Cl)ccc1O`, the INHIBITION amounted to -35.1%. Consider `CC(C)(CN1CCC2(CCNCC2)CC1)N1CCOCC1`, for which the INHIBITION is listed as -22.1%. On to `O=C(CCC1CCCN(C(=O)CCc2ccc(F)c(F)c2)C1)NC1CC1` (stereo unspecified), for which the INHIBITION is given as 75.4%. Take `Cc1nn(C)c(C)c1CN1CCN(CC2(O)CCCN(C)C2)CC1` (stereo unspecified): the INHIBITION was determined as 20.9%. As for `COc1ccc2c(c1)OCC(CNC(=O)c1cnc(O)cn1)C2` (stereo unspecified), the INHIBITION was determined as 12.9%. Regarding `O=C(c1ccc(-n2cccn2)nc1)N1CCCC(n2cccn2)C1` (stereo unspecified), the INHIBITION is recorded as 26.45%. `NC(=O)c1ccc(N2CCN(CCCc3cn[nH]c3)CC2)cc1`: the INHIBITION is on record as -62.8%. As to `O=C(CCNC(=O)c1cnccn1)Nc1ncc[nH]1`, the INHIBITION worked out at 59.1%. With `Cc1ccc(CN2CCc3ncnc(-c4cccnc4)c3CC2)o1` the figure was 13.7%; with `CN(Cc1ccncc1)C1CC2(CCN(Cc3ccccn3)CC2)C1`, 28.7%. On to `c1cc(CN2CCC3(CC2)COC(COCC2CC2)C3)ccn1` (stereo unspecified), for which the INHIBITION is given as 1.9%. On to `CCCn1cc(NC(=O)c2ccc(S(C)(=O)=O)cc2)ccc1=O`, for which the INHIBITION came out at -5.65%. With `Cc1ccc(CN2CCCC3(CCN(S(=O)(=O)N(C)C)C3)C2)o1` (stereo unspecified) the figure was 48.3%; with `COc1ccc(CNC(=O)NCc2nc(C)c(C)s2)cn1`, 48.5%; with `CC(=O)N1CCC1c1cc(NC2CCOCC2)nc(C)n1` (stereo unspecified), 11.65%.

As to `CN1CCC(Cc2noc(-c3cccc4c3OCC4)n2)CC1`, the INHIBITION is 34.5%. On to `CCc1noc(-c2cccc(C(=O)O)c2)n1`, for which the INHIBITION amounted to -30%. Turning to `NC(=O)N1C[C@H]2CN(Cc3nccs3)C[C@H]2C1`, the INHIBITION was 14.8%.

As for `COCC(NC(=O)c1cccnc1)c1cccc(C(F)(F)F)c1` (stereo unspecified), the INHIBITION came to 7.44%.

In the case of `Cc1nc(CN2CCN(CCOc3ccc(C(C)C)c(C)c3)CC2)no1`, the INHIBITION came out at 25.1%. On to `CC(C)c1cc(C(=O)N2CCc3ccccc3C2C(=O)O)nn1C` (stereo unspecified), for which the INHIBITION stood at -28%.

On to `O=C(Cc1ccsc1)N1C[C@@H]2OCCN(c3cnccn3)[C@@H]2C1`, for which the INHIBITION is 52.3%.

With `CN(C)CCN(C)C1CCN(C(C(=O)O)c2ccc(F)c(Cl)c2)CC1` (stereo unspecified), the INHIBITION is recorded as 34.9%. `Cc1nn(S(=O)(=O)c2ccc(Cl)cc2)c(C)c1C`: the INHIBITION was found to be 9.52%. For the compound `Cc1cccc(-c2cc(-c3c(C)nn(CCO)c3C)c(C#N)c(N)n2)c1`, the INHIBITION was determined as -13.2%. In the case of `CC(C)NC1CCc2c(ccc(=O)n2CC2CC2)C1` (stereo unspecified) it was 47.4%. With `O=C(NCCCc1nc(=O)[nH][nH]1)c1ccc(Cl)cn1` the figure was 67.5%; with `O=C(c1ccncc1)N1CCN(c2ccc(F)cc2Cl)CC1`, 23.8%; with `CNc1ncc(C(=O)N[C@H]2CN(CCCSC)C[C@@H]2C2CC2)cn1`, 1.71%. In the case of `N#Cc1ccc(CN2CCCC3(Cc4ccccc4CNC3=O)C2)cc1` (stereo unspecified), the INHIBITION amounted to 43.3%. For `O=C1CCc2cc(C(=O)NCc3ccc(Cl)s3)ccc2N1`, the INHIBITION was found to be -28.6%. Consider `CS(=O)(=O)N1CCOC2(CCN(c3nccs3)CC2)c2ccccc21`, for which the INHIBITION stood at 5.36%. With `COc1ccc(-c2c(C)nn3c(=N)c(C#N)n[nH]c23)cc1`, the INHIBITION is 3.19%. Take `Cc1noc(C)c1CN1CCC(N(C)Cc2noc(C(C)C)n2)C1` (stereo unspecified): the INHIBITION is reported as 29.8%. As to `O=C(CCCc1ccccn1)N1CCCC1c1noc(C2CC2)n1` (stereo unspecified), the INHIBITION is listed as 0.411%. Regarding `CCN1CCC(NC(=O)CN2CCc3c(nc(C4CC4)n3C)C2)CC1`, the INHIBITION is recorded as 24.8%. In the case of `CC(C(=O)NCc1ccc(N2CCCCCC2)nc1)n1cncn1` (stereo unspecified), the INHIBITION is 31.2%. With `Cc1nc(CN2CCCC(CCc3ccccc3C)C2)c[nH]1` (stereo unspecified), the INHIBITION is 47.6%. For `O=C(CN1CCOC(Cn2cccn2)C1)NCc1ccccn1` (stereo unspecified), the INHIBITION was determined as 11.2%. As for `OCCC1(NCc2ccc(-n3cccn3)cc2)CCOCC1`, the INHIBITION amounted to 12%. Regarding `CC(C)C(=O)NCc1ccnc(Oc2ccc(F)cc2)c1`, the INHIBITION was 32.5%. Turning to `Cc1ccsc1-c1nc(CN(C)Cc2cc[nH]n2)c(C)o1`, the INHIBITION was 54.6%. With `NC(=O)CCN(CC(=O)NCc1cccs1)c1ccc(F)cc1`, the INHIBITION is 47.3%.

In the case of `CCc1nnsc1C(=O)N1CCOC(c2nc(C(C)C)n[nH]2)C1` (stereo unspecified), the INHIBITION is on record as -2.61%. On to `N#CC1Sc2nnc(-c3ccccc3F)n2N=C1N` (stereo unspecified), for which the INHIBITION came out at 11.6%. For the compound `Cc1ccc(N2CC[C@H](OCC3CC3)[C@@H]2Cc2ccncc2)nn1`, the INHIBITION worked out at 27.5%. Take `Cc1cc(C)n(CC2CN(c3nnc(C)c(C)c3C#N)CCO2)n1` (stereo unspecified): the INHIBITION is reported as 53.1%. Turning to `O=C(CNC(=O)C1CC1)NCc1ccc(Cl)s1`, the INHIBITION was -56.4%.

On to `Cc1csc(CN2CC[C@H]3O[C@H](C(=O)Nc4cccnc4)CC[C@H]32)n1`, for which the INHIBITION came to 81.5%. Regarding `Cn1nnc2c1CCN(Cc1ccncc1)C2COCc1ccccc1` (stereo unspecified), the INHIBITION is given as 17.2%.

For the compound `CN(CC(=O)N1CCCCC1Cn1cccn1)Cc1ccccc1` (stereo unspecified), the INHIBITION came to 23.5%. For the compound `c1ccc(NC[C@@H]2CCC[C@@H]3CN(Cc4nccs4)C[C@@H]32)nc1`, the INHIBITION was 51.2%. For the compound `Cc1cnn(C2CCCN(C(=O)c3ccc(N4CCCC4)nn3)C2)c1` (stereo unspecified), the INHIBITION amounted to 25.1%. Consider `CCCc1cc(N2CCC(NCCc3ccc(O)cc3)CC2)nc(C)n1`, for which the INHIBITION is listed as 30.3%. Regarding `CNc1oc(-c2cc(S(=O)(=O)N3CCCCCC3)c(C)o2)nc1C#N`, the INHIBITION turned out to be 39.5%. With `CCn1cnnc1C1CCN(C(=O)c2c(C)oc(C)c2C)CC1` the figure was 46.7%. In the case of `Cc1noc(C)c1S(=O)(=O)N1CCC(Oc2ccccn2)CC1` it was 45.7%; in that of `c1cncc(-c2nc3c(c(NCC4(c5ccncc5)CC4)n2)CCC3)c1`, -5.38%. Consider `CC(C)c1ocnc1C(=O)N1CCC(=O)Nc2cccnc21`, for which the INHIBITION turned out to be 4.13%. On to `CS(=O)(=O)NC1CCN(C(=O)c2coc(CN3CCOCC3)c2)CC1`, for which the INHIBITION turned out to be 34.9%. With `Cc1noc(C)c1CN1CCc2nn(C(C)C)c(=O)cc2C1` the figure was 54.4%. In the case of `Cc1nc2c(c(N3CCN(c4ncccc4C(N)=O)CC3)n1)CCNC2` it was 32.5%. Turning to `CC(=O)c1ccn(CC(=O)Nc2nn(CC3CC3)c3ccccc23)n1`, the INHIBITION came to 71.9%. As to `Cc1cc(CNC(=O)N2CCN(c3ccccc3)CC2)no1`, the INHIBITION is 14.2%.

In the case of `CC(C)C(C)(C#N)NC(=O)CN1CCCN(Cc2ccccc2F)CC1` (stereo unspecified), the INHIBITION came out at 82.4%. In the case of `COCCOc1nc(-c2ccccc2Cl)no1` it was 14.9%; in that of `CCS(=O)(=O)N1Cc2cncn2CC(C(=O)NCC2CC2)C1` (stereo unspecified), 24%; in that of `COc1cc(Oc2ncccc2C(F)(F)F)ccc1CN1CCCC1`, 88.4%. For the compound `Cc1ccncc1C(=O)N1C[C@@H]2CN(c3ncccn3)C[C@]2(C(=O)O)C1`, the INHIBITION amounted to 7.65%. On to `Cn1ncc2c(NC3CCCN(C(=O)C4CC4)C3)nc(C(C)(C)C)nc21` (stereo unspecified), for which the INHIBITION was determined as 62.9%.

For the compound `Cc1[nH]ncc1CCCNC(=O)Nc1ccc(S(C)(=O)=O)nc1`, the INHIBITION is reported as 22.6%. In the case of `Cc1ccc(N(CC(=O)N2CCCCC2)C(=O)C2CCCO2)cc1` (stereo unspecified), the INHIBITION is reported as -7.25%. With `CN(C(=O)C1CCCC1)C(c1cccc(F)c1)c1ccccn1` (stereo unspecified) the figure was 5.7%. For `O=C1CC[C@@H]2[C@@H](CCN2C(=O)c2ccsc2)N1CC1CC1`, the INHIBITION amounted to 47.8%. With `CCC[C@H]1CN(Cc2ccccc2C#N)C[C@@H]1NS(C)(=O)=O` the figure was 49.3%; with `Cc1csc(C2CCCN(C(=O)c3c[nH]c(C)n3)C2)n1` (stereo unspecified), 24%; with `CC(C)CCN1Cc2c(C(=O)N3CCCC3)nn(C)c2C1`, 60%. With `CCN(Cc1cnn(C)c1)C(=O)c1ccc(C)c(N2CCNC2=O)c1`, the INHIBITION is given as 28.2%. Consider `CCN(CC)C(=O)CN1CCc2nc(C3CCNCC3)nc(NC)c2C1`, for which the INHIBITION was 23.9%. With `COc1ccc(-n2ccc(C(=O)NCCN3CCCCC3C)n2)cc1` (stereo unspecified), the INHIBITION came to 44.8%.

With `COc1ccc(CNCc2cc(Br)c3c(c2)OCO3)cc1`, the INHIBITION is on record as 74.7%. As to `CC(CCc1ncnn1Cc1cccc(Cl)c1)N1CCCC1` (stereo unspecified), the INHIBITION is given as 49.3%.

On to `COCCOCC1(CNC(=O)c2ccc(OC)cc2)C[C@@H](O)[C@@H](O)C1` (stereo partly specified), for which the INHIBITION is given as 50.6%. In the case of `CC(C)NC(=O)N1CCC2(CC1)COc1ccccc1S(=O)(=O)N(C)C2` it was 4.57%.

On to `CC(C)NC(=O)c1ccc2nnc(C3CN(C)CCN3C)n2c1` (stereo unspecified), for which the INHIBITION stood at -37.9%. Take `Cn1cc(C(=O)N2CCCC(Cc3cnccn3)C2)cn1` (stereo unspecified): the INHIBITION was found to be -12.2%. As to `Cc1cc(C)c(CNc2ncnc3ccccc23)c(=O)[nH]1`, the INHIBITION was 14.7%. Take `Cc1cc(C)n(CC(=O)N2CCC(Nc3cccnn3)CC2)n1`: the INHIBITION was -7.95%. Consider `Cc1cc(C)nc(NC2CC(=O)N(C(C)(C)C)C2)n1` (stereo unspecified), for which the INHIBITION was determined as 31.2%. As for `CCCn1cc(NC(=O)c2ccc(S(=O)(=O)CC)cc2)ccc1=O`, the INHIBITION was found to be 60.3%. Consider `c1cc(CN2CCc3ncc(CN4CCCCC4)n3CC2)cs1`, for which the INHIBITION is listed as 20.9%. For `Cc1ccc2c(cnn2CCC(=O)NCc2csc(C)n2)c1`, the INHIBITION is given as 23.6%. With `O=C(O)C1c2nc[nH]c2CCN1Cc1ccccc1-c1ccccc1` (stereo unspecified) the figure was 12.7%; with `CCc1nnc(CN(C)c2nccc(CCC(F)(F)F)n2)o1`, 59.3%.

With `c1nnc(Nc2cncc(C3CCCN3CC3CC3)n2)s1` (stereo unspecified), the INHIBITION is reported as 11.8%. With `CCS(=O)(=O)N1CCn2cc(CN(C)Cc3ccco3)nc2C1`, the INHIBITION is listed as 47.4%. Turning to `CN(C)CC1CN(Cc2coc(-c3cccc(F)c3)n2)CCO1` (stereo unspecified), the INHIBITION stood at 11.2%. With `Cc1nccn1-c1cncc(C2CCCN2Cc2ccccc2)n1` (stereo unspecified) the figure was 36.7%; with `CCn1ncc2c1C(COCC1CC1)N(Cc1nccs1)CC2` (stereo unspecified), 13.7%.

Values taken from ChEMBL document CHEMBL4513216, “Probing the Open Global Health Chemical Diversity Library for Multistage-Active Starting Points for Next-Generation Antimalarials” (ACS Infect Dis, 2020).
